From PubChem BioAssay
Pf Dd2 inh – qHTS Primary assay for Inhibitors of Plasmodium falciparum Dd2 growth in vitro; P. falciparum Dd2 growth, SYBR Green, 72 h; Potency, µM (doses to about 28.9 µM), most hits filed as inhibitors; hit rate 4.3% among 120,000; AID 1347417, 2020; active = well fitted inhibition curve with a large enough effect; note: nearly all actives have a fitted effect of over 65% in size
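Infected erythrocytes (Dd2, 0.3% parasitemia, 2.5% hematocrit final) are added to compound in RPMI-1640/Albumax II medium, grown 72 h at 37C in low oxygen, then lysed with saponin/Triton-X containing SYBR Green and read by fluorescence.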
A number is an active result; . = inactive; [ ] = another dose, or the depositor's remark. The full list was thinned out, with hits kept by preference.

SMILES	Pf Dd2 inh
Cc1ccccc1-c1nccc2c(=O)cc(-c3ccncc3)oc12	.
CC(C)NC(=O)c1ccc2c(c1)N(Cc1cccc(Cl)c1)C(=O)c1ccccc1S2=O (stereo not drawn)	.
CC1=C[C@@H](CNC(=O)CCC(=O)O)[C@H](C(C)C)C[C@H]1Cc1nc2ccc(F)cc2[nH]1	.
COCCc1noc([C@@H]2CN(Cc3cccc(Cl)c3)C[C@H]2CO)n1	.
Cc1cnc(CC2CCCN(C(=O)Cc3ccccc3)C2)n1C(C)C (stereo not drawn)	4.47µM
O=C(C[C@H]1NC(=O)c2ccccc2NC1=O)Nc1nc(-c2cccnc2)cs1	.
Cc1ccc(C)c(C(=O)N2CCC3(CC2)NC(=O)N(c2ccccc2)N3)c1	.
O=C(c1cccn2c(=O)c3cc(Cl)ccc3nc12)N1CCN(c2ccccc2F)CC1	.
COc1ccc(C2Cn3nnc(C(=O)N4CCC(C(=O)NCc5ccccc5)CC4)c3CO2)cc1 (stereo not drawn)	.
CC(=O)Nc1ccc(NC(=O)c2cccc(CN3CCCC(C#N)C3)c2)cc1 (stereo not drawn)	.
CCOC(=O)C1CCCN(c2nc3c(S(=O)(=O)c4ccc(CC)cc4)nnn3c3ccc(Cl)cc23)C1 (stereo not drawn)	.
CCC(NCc1c(C(=O)N2CCCCCC2)nc2cc(C)ccn12)c1ccc(C)cc1 (stereo not drawn)	10µM
COc1ccc(N2CC(C(=O)NC3CC3)NC2=O)cc1 (stereo not drawn)	.
COC(=O)C1=C(C)N=C2SC=C(CC(=O)NCc3cccc(F)c3)N2C1c1ccccc1OC (stereo not drawn)	.
CCS(=O)(=O)N1CCCC(c2nc(-c3ccccc3)no2)CCNC(=O)CC1 (stereo not drawn)	.
Cn1c(CCC(=O)N2CC[C@H](O)C2)nc2cc(S(=O)(=O)N3CCCC3)ccc21	.
O=C(NCC12CCCN1CCC2)c1ccc(C2CCNC2)cc1 (stereo not drawn)	.
O=C(NCc1ccc(Cl)cc1)c1cc(S(=O)(=O)N2CCCCC2)c[nH]1	11.2µM
COc1cccc(C(=O)N2CCC(c3nc(C4CCOC4)no3)CC2)c1 (stereo not drawn)	.
COc1ccc(NC(=O)C2(Cc3ccccc3)CCCCC(=O)N2)c(OC)c1 (stereo not drawn)	.
O=C(c1ccc(Cl)cc1)N1CC2(CCN(Cc3cccnc3)C2)Cc2ccccc21 (stereo not drawn)	8.91µM
CCn1ccnc1CN1CCC(Oc2ccccc2OC)(C(=O)O)CC1	.
CCOCCCNC(=O)N1CC(Oc2cccc(-c3nc(C)no3)c2)C1	.[5.79 µM]
CC(C)(C)c1cc(C[C@@H]2CC[C@H](O)[C@@H](CN(CC3CC3)CC3CC3)O2)no1	4.5µM
CSc1ccc(CNC(=O)c2nnn3c2COC(c2ccc(F)cc2)C3)cc1 (stereo not drawn)	.
SMILES	Pf Dd2 inh
O=c1oc2c(CN3CCOCC3)c(O)ccc2cc1-c1ccc(Cl)cc1	7.08µM
CCc1ccc(-n2c(=O)c3cccnc3n2CC(=O)Nc2ccccc2C(F)(F)F)cc1	11µM
COc1ccc([C@H]2C[C@@H](O)[C@@H](O)[C@@H]2NS(=O)(=O)c2cccc(C#N)c2)cc1	.
CCOc1ccc(Cn2nnc(C(=O)Nc3ccc(Cl)cc3)c2N)cc1	.
O=C1COCCN1C1CCN(Cc2ccc(C(F)(F)F)cc2)CC1	.
CC(C)C(=O)NCC1Cn2cccc2C(=O)N1Cc1ccccc1 (stereo not drawn)	.
O=C1NCN(Cc2ccc(Cl)cc2)C12CCN(Cc1ccccc1C(F)(F)F)CC2	.
CCOc1ccccc1NC(=O)CN(CCc1ccccc1)S(=O)(=O)c1ccc(C)cc1	11µM
CCCOc1ccc(C2c3c(oc4ccccc4c3=O)C(=O)N2c2ccc(C)cn2)cc1OCC (stereo not drawn)	.
COc1ccccc1C(=O)N1CCC2(CC1)NC(=O)N(c1ccc(F)cc1)N2	.
CCc1noc(-c2cn(C3CCN(C(=O)c4ccc(C)c(F)c4)CC3)nn2)n1	.
COc1ccccc1NC(=O)CN1CCC(O)(c2ccc(C)cn2)CC1	.
COc1ncccc1Nc1cnc2ccc(N(C)C)nn12	.
Cc1c(CC(=O)NCC2CCCOC2)c2c(n1CC(C)C)CC(C)(C)CC2=O (stereo not drawn)	.
CC(C)C[C@@H]1N[C@H](C(=O)NCC2CC2)Cc2cn(Cc3cccnc3)c3cccc1c23	.
CCn1cc(S(=O)(=O)c2cccc(C)c2)c(=O)c2cc(F)c(N3CCCCC3C)cc21 (stereo not drawn)	.
CO[C@H]1[C@H](NC(=O)Cc2ccccc2)c2ccccc2C12CCNCC2	.
CCOC(=O)C1CCCN(C(=O)Cn2ncc3c4ccccc4n(C)c3c2=O)C1 (stereo not drawn)	.
CCOc1ccc2c(c1)c(=O)c(C(=O)c1ccccc1)cn2Cc1ccccc1	.
